We go through seven molecules from PubChem BioAssay (Tox21).

Inconclusive results are not listed. Activity calls are given as the source filed them. Unless noted, calls follow the shape of the dose curve; as a rule, active = well fitted curve in the direction sought with a large enough effect in the repeat runs; inconclusive = weak or mixed curves; inactive = no such curve, though single readings can be large; an effect the other way counts as inactive or inconclusive.

Experiment [1] in a line: qHTS assay for small molecule agonists of the p53 signaling pathway (AID 651631; calls by dose curve; also: nearly all actives have a fitted effect of over 15% in size). The method, boiled down:
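Stably transfected HCT-116 cells (beta-lactamase behind p53 response elements) get compounds after a 5 h settling period; 16 h later at 37 °C, FRET substrate is loaded and fluorescence read after 2 h.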

Experiment [2] can be described thus: qHTS assay for small molecules that induce genotoxicity in human embryonic kidney cells expressing luciferase-tagged ATAD5 (AID 651632). Also: nearly all actives have a fitted effect of over 15% in size. The method, boiled down: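 Luminescent reporter readout, HEK293T ATAD5-luc line: 16 hr drug exposure (37C, 5% CO2) followed by Amplite, 30 min RT.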
(qHTS replaces the single test concentration by a dilution series.)

Experiment [3] can be described thus: qHTS assay for small molecule agonists of the p53 signaling pathway - cell viability (AID 651633; calls by dose curve;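 also: p53RE-bla HCT reporter cells with a stable beta-lactamase p53 reporter; series mostly up to about 83 µM; nearly all actives have a fitted effect of over 30% in size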). The method, boiled down: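 p53RE-bla cells were treated with compound for 16 hours at 37 C. Cytotoxicity was then measured as CellTiter-Glo luminescence after 30 min at room temperature.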
Experiment [4] can be described thus: qHTS assay for small molecules that induce genotoxicity in human embryonic kidney cells expressing luciferase-tagged ATAD5 - cell viability (AID 651634; calls by dose curve; also: nearly all actives have a fitted effect of over 25% in size). The method, boiled down: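 Viability read: CellTiter-Fluor fluorescence, 30 min at 37C. Cells: HEK293T, luciferase-tagged ATAD5. Exposure: 15.5 hr, 37C, 5% CO2, compound or DMSO vehicle.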
Experiment [5] in a line: qHTS assay for small molecule disruptors of the mitochondrial membrane potential - cell viability (AID 720634; calls by dose curve;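 also: human HepG2 liver cancer cells; series mostly up to about 83 µM; nearly all actives have a fitted effect of over 20% in size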). The method, boiled down:
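HepG2, 1 hr compound, 37 C. ATP luminescence via CellTiter-Glo, 30 min RT, same well as m-MPI.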

Experiment [6] can be described thus: qHTS assay for small molecule disruptors of the mitochondrial membrane potential (AID 720635). Also: potency is read from the fitted curve at half-maximal effect. The method, boiled down: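 HepG2 cells exposed to compound 1 hr at 37C, then Mito-MPS dye 30 min. Ratio read of aggregate (540/590 nm) versus monomer (490/535 nm) fluorescence.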
Experiment [7] in a line: qHTS assay to test for compound auto fluorescence at 590 nm (red) in HepG2 cells (AID 720674). The method, boiled down:
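Seeding: 2,000 HepG2 cells/well, MEM/10% FBS, overnight 37 C. Dosing: compound vs DMSO. Incubation: 1 hr, 37 C, 5% CO2. Read: fluorescence 540 ex/590 em, Rose Bengal sodium as red reference.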

The nature of experiment [8]: qHTS assay to test for compound auto fluorescence at 535 nm (green) in HepG2 cells (AID 720675).
The nature of experiment [9]: qHTS assay to test for compound auto fluorescence at 460 nm (blue) in HEK293 cells (AID 720678). The method, boiled down:
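HEK293, 2,000 cells/well, 10% dialyzed FBS; attach 4-5 hr 37C; pin compound or DMSO; o/n 37C/5% CO2; fluorescence 405/460 nm; triamterene-equivalent units.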

A short description of experiment [10]: qHTS assay to test for compound auto fluorescence at 535 nm (green) in HEK293 cells (AID 720680).
A short description of experiment [11]: qHTS assay to test for compound auto fluorescence at 460 nm (blue) in HEK293 cell free culture (AID 720681). The method, boiled down:
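Compounds were added to cell-free DMEM with 10% FBS and fluorescence read directly. The blue channel used 405 nm excitation and 460 nm emission, with triamterene as the reference fluorophore.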

Experiment [12] in a line: qHTS assay to test for compound auto fluorescence at 535 nm (green) in HEK293 cell free culture (AID 720682). The method, boiled down:
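Using fluorescein as calibrant, autofluorescence was quantified at 485/535 nm in cell-free DMEM containing 10% FBS after pintool addition of compound or vehicle.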

A short description of experiment [13]: qHTS assay to test for compound auto fluorescence at 590 nm (red) in HEK293 cell free culture (AID 720683). The method, boiled down:
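Cell-free wells of DMEM with 10% FBS received compound, and intrinsic fluorescence was read at excitation/emission 540/590 nm. Values expressed as equivalence to Rose Bengal sodium.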

The nature of experiment [14]: qHTS assay to test for compound auto fluorescence at 460 nm (blue) in HepG2 cell free culture (AID 720685). The method, boiled down:
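Compound (23 nL) or DMSO pinned into cell-free MEM with 10% FBS; blue fluorescence read at 405/460 nm excitation/emission, expressed as auto-fluorescence equivalency to triamterene.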

Experiment [15] is described as follows: qHTS assay to test for compound auto fluorescence at 535 nm (green) in HepG2 cell free culture (AID 720686).
Experiment [16] can be described thus: qHTS assay to test for compound auto fluorescence at 590 nm (red) in HEK293 cells (AID 720679). The method, boiled down:
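Intensity at 540nm excitation and 590nm emission is reported as Rose Bengal sodium-equivalent autofluorescence. Measurements followed overnight exposure (37C, 5% CO2) of HEK293 cells, 2,000 per well, to 23 nL compound.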

A short description of experiment [17]: qHTS assay to test for compound auto fluorescence at 590 nm (red) in HepG2 cell free culture (AID 720684). The method, boiled down: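 Compounds are added to culture medium (MEM, 10% FBS) lacking cells, then fluorescence is read at excitation 540 nm, emission 590 nm, with Rose Bengal sodium as the equivalency standard.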
Experiment [18] is described as follows: qHTS assay to test for compound auto fluorescence at 460 nm (blue) in HepG2 cells (AID 720687). The method, boiled down:
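HepG2 cells in MEM with 10% FBS, attached overnight at 37 C, were exposed to compound or DMSO for 1 hr at 37 C, 5% CO2. Blue fluorescence was read at 405/460 nm, with triamterene as reference fluorophore.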

Experiment [19] concerns the target Glucocorticoid receptor (Homo sapiens) (UniProt P04150). Nature of the experiment: qHTS assay to identify small molecule agonists of the glucocorticoid receptor (GR) signaling pathway (AID 720691; active = well fitted activation curve with a large enough effect in the signal ratio in the repeat runs, not every such curve was filed as active; the % refers to the signal ratio). The method, boiled down: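 qHTS in GR-bla HeLa cells: 4 h settling at 37 C/5% CO2, 18 h compound incubation at 37 C, 2 h LiveBLAzer B/G FRET substrate at room temperature, fluorescence intensity measured.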

For experiment [20] the target is unchanged. Nature of the experiment: qHTS assay to identify small molecule antagonists of the glucocorticoid receptor (GR) signaling pathway (AID 720692; active = well fitted inhibition curve with a large enough effect in the signal ratio in the repeat runs, not every such curve was filed as active; the % refers to the signal ratio). The method, boiled down:
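Inhibition of glucocorticoid signalling is measured in HeLa cells with a GRE-controlled beta-lactamase reporter; cells are co-treated with compound and 5 nM dexamethasone (final) for 18 h before FRET substrate readout.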

Sequence of Glucocorticoid receptor (Homo sapiens) (P04150 whole entry, looked up): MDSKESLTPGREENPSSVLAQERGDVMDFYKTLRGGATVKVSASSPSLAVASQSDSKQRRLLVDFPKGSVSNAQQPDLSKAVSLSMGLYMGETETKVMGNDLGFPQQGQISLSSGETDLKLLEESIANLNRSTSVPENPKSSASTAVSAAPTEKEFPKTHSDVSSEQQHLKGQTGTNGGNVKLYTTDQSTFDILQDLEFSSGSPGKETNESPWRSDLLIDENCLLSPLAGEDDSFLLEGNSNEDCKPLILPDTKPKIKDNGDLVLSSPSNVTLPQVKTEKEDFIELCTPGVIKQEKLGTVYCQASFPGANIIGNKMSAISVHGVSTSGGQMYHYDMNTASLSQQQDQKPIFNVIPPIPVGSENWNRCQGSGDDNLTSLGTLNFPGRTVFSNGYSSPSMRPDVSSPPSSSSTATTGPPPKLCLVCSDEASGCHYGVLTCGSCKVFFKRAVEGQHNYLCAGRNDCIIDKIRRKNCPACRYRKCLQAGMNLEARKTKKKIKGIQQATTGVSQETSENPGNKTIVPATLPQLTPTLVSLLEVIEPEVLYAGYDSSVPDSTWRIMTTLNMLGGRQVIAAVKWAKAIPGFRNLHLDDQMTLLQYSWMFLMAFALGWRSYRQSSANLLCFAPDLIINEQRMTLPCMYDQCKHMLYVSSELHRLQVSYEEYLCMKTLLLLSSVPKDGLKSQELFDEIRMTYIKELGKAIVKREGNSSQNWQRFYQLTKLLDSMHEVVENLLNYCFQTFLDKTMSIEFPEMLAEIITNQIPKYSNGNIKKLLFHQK

Regarding `CN1C(=O)c2ccc([N+](=O)[O-])cc2C1=O`, the Potency entry in experiment [1], in experiment [2], in experiment [3], in experiment [4], in experiment [5] and in experiment [8] was “inactive” throughout. The Potency entry in experiment [9], in [10], in [11], in [12], in experiment [14] and in [15] was “inactive” in each case. The Potency in [6] was 61.1 µM (active). The call in [7] and in experiment [13] was inactive.

For `CCC[C@H](N[C@@H](C)C(=O)N1[C@H](C(=O)O)C[C@@H]2CCCC[C@@H]21)C(=O)OCC`, the Potency result in experiment [1], in experiment [2], in experiment [3], in experiment [4], in experiment [5] and in [6] was “inactive” each time. For the same molecule, the Potency entry in experiment [8], in experiment [9], in experiment [10], in [11], in experiment [12] and in experiment [15] was “inactive” throughout. The Potency result in experiment [18], in experiment [19] and in experiment [20] was “inactive” throughout. In addition, the call in [7], in experiment [16], in [13] and in experiment [17] was inactive.

For the molecule `Cc1cccc(O)c1C`, the Potency result in [1], in [2], in [3], in experiment [4], in experiment [5] and in experiment [6] was “inactive” in each case. Also, the Potency entry in [8], in experiment [10], in experiment [11], in experiment [12], in [14] and in [15] was “inactive” each time. Moreover, the Potency result in experiment [18], in experiment [19] and in [20] was “inactive” throughout. Also, the molecule was classed as inactive in experiment [7], in experiment [13] and in experiment [17].

For `CC(C)C(=O)c1c(C(C)C)nn2ccccc12`, the Potency result in experiment [1], in experiment [2], in experiment [3], in experiment [4], in [5] and in experiment [6] was “inactive” each time. Besides, the Potency entry in experiment [8], in experiment [9], in experiment [10], in experiment [11], in [12] and in experiment [14] was “inactive” in each case. For the same molecule, the Potency result in [15] and in experiment [18] was “inactive” each time. The outcome in experiment [7], in experiment [16], in experiment [13] and in experiment [17] was inactive.

As to `C=C(C)C1CC=C(C)C(OC(C)=O)C1` (stereo not given), the Potency result in [1], in experiment [2], in [3], in experiment [4], in [5] and in experiment [6] was “inactive” in each case. Moreover, the Potency entry in experiment [8], in experiment [9], in experiment [10], in experiment [11], in experiment [12] and in experiment [14] was “inactive” each time. Moreover, the Potency entry in experiment [15], in experiment [18], in [19] and in experiment [20] was “inactive” throughout. The molecule was called inactive in [7], in experiment [13] and in experiment [17].

As for `CC1=C(C=O)C(C)(C)CC=C1`, the Potency result in [1], in experiment [2], in experiment [3], in experiment [4], in experiment [5] and in [8] was “inactive” in each case. Moreover, the Potency entry in experiment [9], in experiment [10], in experiment [11], in experiment [12], in experiment [14] and in experiment [15] was “inactive” throughout. Besides, the Potency entry in experiment [19] and in experiment [20] was “inactive” in each case. Also, the call in [7], in experiment [16], in experiment [13] and in experiment [17] was inactive.

Take `C[N+]1([O-])CCOCC1`: the Potency result in experiment [1], in [2], in experiment [3], in experiment [4], in experiment [5] and in experiment [6] was “inactive” throughout. Also, the Potency entry in experiment [8], in experiment [9], in experiment [10], in [11], in [12] and in experiment [14] was “inactive” each time. Also, the Potency result in [15], in experiment [18] and in [19] was “inactive” throughout. Besides, the call in experiment [7], in [16] and in experiment [13] was inactive.
